JMJD2A Tudor = qHTS Assay for Inhibitors of JMJD2A-Tudor Domain. Lysine-specific demethylase 4A (Homo sapiens), O75164. AlphaScreen JMJD2A-Tudor / H3K4me3 peptide binding. Potency, µM (top dose mostly 114 µM), actives largely listed as inhibitors. 4.4% of 390,000 active. AID 504339, 2011; note: nearly all actives have a fitted effect of over 50% in size
BAZ2B block = qHTS Assay for Inhibitors of BAZ2B. Bromodomain adjacent to zinc finger domain protein 2B (Homo sapiens), Q9UIF8. 4.4% of 360,000 active. AlphaScreen BAZ2B-H3K14Ac peptide displacement. Potency, µM (doses to about 114 µM), usual class: inhibitors; note: nearly all actives have a fitted effect of over 60% in size
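In this displacement format the biotinylated H3(5-23) peptide acetylated at Lys14 serves as ligand at 50 nM, with BAZ2B at 50 nM in PBS pH 7.4 containing 0.01% Tween-20. Donor and acceptor beads are 10 ug/mL final.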
HP1b chromo inh = HTS for Inhibitors of HP1-beta Chromodomain Interactions with Methylated Histone Tails | 0.56% of 390,000 active | Chromobox protein homolog 1 (Homo sapiens), P83916 | AlphaScreen HP1-beta / biotin-H3K9me3 peptide binding | AID 540317, 2011 | Potency, µM (top dose mostly 114 µM), hits mostly inhibitors; note: nearly all actives have a fitted effect of over 70% in size
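HP1-beta protein (50 nM final) preincubated 30 min at room temperature with biotinylated H3(1-18)K9me3 peptide (50 nM) in PBS pH 7.4, 0.01% Tween-20, then compound added for 30 min. AlphaScreen streptavidin donor/nickel chelate acceptor beads (10 ug/mL final), 30 min dark, luminescence read.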
G9a block = qHTS Assay for Inhibitors of Histone Lysine Methyltransferase G9a; G9a H3K9 monomethylation, AlphaScreen, 2 h; Potency, µM (doses to about 102 µM), actives largely listed as inhibitors; 8.8% of 350,000 active; note: nearly all actives have a fitted effect of over 75% in size
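Step 1: enzyme (final 20 nM) with compound, 15 min RT. Step 2: substrate peptide 500 nM and SAM 20 uM, 2 h RT. Step 3: anti-H3K9me1 antibody and AlphaScreen beads, 10 min, then plate read.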
GLS inhibitor = qHTS for Inhibitors of Glutaminase (GLS). Potency, µM (doses to about 45.5 µM), actives largely listed as inhibitors. 0.21% of 410,000 active. GLS enzymatic activity, qHTS titration. AID 624170, 2012
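Enzyme dispensed in phosphate buffer (45 mM, pH 8.2, 0.02% Tween-20), compounds pinned in, then 1 mM L-glutamine solution and the glutamate oxidase–HRP–Amplex Red mix added; fluorescence read immediately and again after 30 min at room temperature.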
Large screens that a line does not name were inactive; ! = a repeat was not active. A selection: hits, their analogues and other compounds. The true share with any hit is near 10%. Calls come from the whole dose curve; as a rule, active = well fitted curve in the direction sought with a large enough effect; inconclusive = small, poorly fitted or top-dose-only effect, or another doubt; inactive = no such curve, though single readings can be large; an effect the other way counts as inactive or inconclusive.

O=C(Nc1ccc(S(=O)(=O)NC2=NCCCCC2)cc1)c1cc(S(=O)(=O)N2CCOCC2)ccc1F	none
COc1ccc(Cl)cc1NC(=O)CN1Cc2ccccc2C1=O	none
O=C1CC(C(=O)Nc2cccc(F)c2)n2c(nc3ccccc32)N1 (centres undefined)	none
CC(=O)c1ccc(NC(=O)COC(=O)Cc2ccsc2)cc1	none (no result: BAZ2B block, G9a block)
COc1cc(C(=S)N2CCOCC2)cc(OC)c1OC(=O)c1ccccc1[N+](=O)[O-]	G9a block inconclusive
O=C1/C(=C\c2ccc(Br)cc2)SC(=S)N1NS(=O)(=O)c1ccccc1	JMJD2A Tudor inconclusive
Cc1ccc(C)c(Nc2nc3c(S(=O)(=O)c4ccc(Br)cc4)nnn3c3ccsc23)c1	JMJD2A Tudor 56µM, BAZ2B block 50µM, G9a block 18µM
CCCCC1C(=O)N(c2ccccc2)N(c2ccc(O)cc2)C1=O (centres undefined)	JMJD2A Tudor 56µM, HP1b chromo inh inconclusive, G9a block 3.5µM!
O=[N+]([O-])c1ccc(CN2CCCCCC2)cc1	G9a block inconclusive
COC(=O)COc1cc(C)cc2oc(=O)c(CC(=O)OC)c(C)c12	none
NC(=O)COc1ccc(NS(=O)(=O)Cc2ccccc2)cc1	none (no result: G9a block)
O=C(CSc1ccccc1C(=O)NCc1ccccc1)NC1CCCCCCC1	JMJD2A Tudor 89µM, G9a block 10µM
Cc1csc2nc(CNC(=O)CCC(=O)O)cn12	G9a block 50µM
O=C(O)/C=C\C(=O)N1CCc2ccccc21	none
CN(Cc1ccccc1)C(=O)c1ccccc1NC(=O)C1=CSCCO1	none (no result: G9a block)
COc1ccc(N2C(=O)C(Cl)=C(N3CCOCC3)C2=O)cc1	none (no result: G9a block)
O=C(O)CSc1nnc(Cc2ccccc2)n1-c1ccccc1	G9a block 11µM
CCC1CCCCN1CCn1c(=S)[nH]c2cc(OC)c(OC)cc2c1=O (centres undefined)	JMJD2A Tudor inconclusive, G9a block 50µM
Cc1cc(O)c(C=Nc2ccc(Cl)cn2)c(=O)o1	JMJD2A Tudor 31.6µM, BAZ2B block inconclusive
COc1ccc(OCCN2CCC(C(=O)NC(c3ccccn3)c3ccccc3OC)CC2)cc1 (centres undefined)	none (no result: JMJD2A Tudor, BAZ2B block, HP1b chromo inh, G9a block)
COc1ccc(N2CCN(CC(O)COc3ccc(C(C)C)c(C)c3)CC2)cc1 (centres undefined)	JMJD2A Tudor inconclusive, G9a block 6.3µM
COc1ccc(-c2oc(NC(=O)CCl)c(C#N)c2-c2ccc(OC)cc2)cc1	JMJD2A Tudor inconclusive, BAZ2B block 50µM, G9a block 50µM
COc1ccc(OC)c(NC(=O)C2CCCN2C(=O)OCc2ccccc2)c1 (centres undefined)	none
COc1ccc(/C=C(/NC(=O)c2ccccc2)C(=O)N/N=C/c2cccs2)cc1OC	none
Cc1cccc(C(=O)NC(=S)NNC(=O)COc2c(C)cccc2C)c1	JMJD2A Tudor inconclusive, G9a block 7.9µM
Cc1nn(C)c2c1c(-c1ccccc1)cc(=O)n2CC(=O)NC(C)c1ccccc1 (centres undefined)	JMJD2A Tudor 50µM, BAZ2B block 50µM, HP1b chromo inh 40µM, GLS inhibitor inconclusive
N#CC1=C(N)Oc2nc(-c3ccccc3)[nH]c2C1c1cccnc1 (centres undefined)	G9a block inconclusive
N#CC1=C2SCN(Cc3ccccc3)CN2C(=O)CC1c1cccs1 (centres undefined)	G9a block 2µM
CC1(C)Cc2c(c(N3CCOCC3)nc3sc(C(=O)Nc4cccc(Cl)c4)c(N)c23)CO1	G9a block 79.4µM
COc1cc(NC(=O)C2=CC(c3cccs3)=NS(=O)(=O)N2C)cc(OC)c1OC	JMJD2A Tudor inconclusive, BAZ2B block inconclusive, G9a block 45µM
C/C(=N\NC(=O)c1cccc(S(=O)(=O)N2CCOCC2)c1)c1ccc(C#N)cc1	BAZ2B block inconclusive, G9a block 40µM
NC(=O)c1cc([N+](=O)[O-])ccc1N1CCN(Cc2ccccc2)CC1	none (no result: G9a block)
O=C1CCCC2=C1C1(CCCC1)N=C(Nc1nc3cc4ccccc4cc3o1)N2	JMJD2A Tudor 89µM (no result: BAZ2B block, HP1b chromo inh, G9a block, GLS inhibitor)
Cc1cccc(NC(=O)CN2C(=O)N/C(=C\c3ccccc3OCc3ccc(C(=O)O)cc3)C2=O)c1	JMJD2A Tudor inconclusive, BAZ2B block 71µM, HP1b chromo inh inconclusive
CCOc1ccc(NC(=O)CN2CCN(CC(=O)Nc3ccccc3OC)CC2)cc1	G9a block 44.7µM
Cc1cccc(/C=N/NC(=O)c2ccc(Br)cc2)c1	none
CNc1ccc(Oc2nc([N+](=O)[O-])nn2C)cc1	G9a block 50.1µM
COc1ccc(Nc2nc(NCCCN3CCOCC3)nc(N)c2[N+](=O)[O-])cc1	G9a block inconclusive
CCOC1=C/C(=C/c2c(N)n3nc(CC(=O)N4CCCC4)sc3nc2=O)C=CC1=O	G9a block 79µM
Cc1ccc(NC(=O)/C(C#N)=C/c2ccc(-c3ccc(Cl)c(C(=O)O)c3)o2)cc1C	none
CCn1cc(C(=O)NC(=S)Nc2sc3c(c2C(=O)OC)CCCCCC3)cn1	G9a block inconclusive
CC(C)(C)S(=O)(=O)c1ccc2nc3c(n2c1)CCCC3	none
Cc1ccc2c(COC(=O)CNC(=O)c3ccccc3)cc(=O)oc2c1	none
CCNC(=O)C(C)Oc1ccc(Cl)cc1Cl (centres undefined)	none
CCCCC[C@H](CC(=O)NO)C(=O)N[C@H](C(=O)N1CCC[C@H]1CO)C(C)C	G9a block 9.5µM! (no result: JMJD2A Tudor, BAZ2B block, HP1b chromo inh, GLS inhibitor)
COC(=O)c1ccccc1NC(=O)CSc1nc2cccnc2n1C	none (no result: G9a block)
COc1cccc(OCCCN2CCCCC2)c1	none
O=C(c1cc2c(=O)n3ccccc3nc2s1)N1CCc2ccccc2C1	G9a block 40µM (no result: JMJD2A Tudor, HP1b chromo inh, GLS inhibitor)
CC(NC(=O)COc1ccccc1)C(=O)N1CCN(c2ccc(F)cc2)CC1 (centres undefined)	none (no result: BAZ2B block, G9a block)
CCN(CC)CCN(C(=O)c1ccc2c(c1)OCCO2)c1nc2cc(C)cc(C)c2s1	JMJD2A Tudor inconclusive, BAZ2B block inconclusive (no result: G9a block)
COc1ccc2nc(/C=N/NC(=O)[C@@H]3CCCN3C(=O)OC(C)(C)C)ccc2c1	none
C=CCSC1=C(C#N)C(c2ccccc2Cl)CC(=O)N1 (centres undefined)	G9a block 20µM
O=C1NC2(CCCCCC2)C(=O)N1Cc1ccc(Br)cc1	none
COCCN(C)C(=O)CC1C(=O)NCCN1CC(c1ccccc1)c1ccccc1 (centres undefined)	none
COc1ccc(-c2csc(NC(C)c3nc4cc(C(=O)NCCCO)ccc4n3Cc3ccc(C)cc3)n2)cc1 (centres undefined)	none (no result: BAZ2B block, G9a block)
NCCCC[C@H]1NC(=O)[C@H](CCC(=O)O)NC(=O)c2cc([N+](=O)[O-])cc(I)c2OCC[C@@H](C(N)=O)NC1=O	JMJD2A Tudor 50µM, G9a block 25µM, GLS inhibitor inconclusive
COc1ccc(NCc2cc3ccccc3[nH]c2=O)cc1	JMJD2A Tudor inconclusive, BAZ2B block inconclusive, G9a block 50µM

Compound activity (PubChem BioAssay)
